Hits are enriched below; roughly 1.2% of the tested compounds scored in any of these assays.
ERG Ets-DNA blk = inhibitors of human ERG Ets domain-DNA interaction. P11308. fluorescence polarization, His-ERG Ets domain / labelled DNA. Potency, µM (top dose mostly 76.9 µM), hits mostly inhibitors. 0.028% of 370,000 active. AID 624246; active = well fitted inhibition curve with a large enough effect in the polarisation, with a control signal flat; inconclusive = small, poorly fitted or top-dose-only effect, or effect the other way, or a change in a side signal; inactive = no such curve, though single readings can be large or run the other way; the % refers to the polarisation;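 also: polarization taken with two DNA probes labelled with fluorescein and Texas red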
Target sequence (P11308 whole entry, looked up, the tested form may be a part): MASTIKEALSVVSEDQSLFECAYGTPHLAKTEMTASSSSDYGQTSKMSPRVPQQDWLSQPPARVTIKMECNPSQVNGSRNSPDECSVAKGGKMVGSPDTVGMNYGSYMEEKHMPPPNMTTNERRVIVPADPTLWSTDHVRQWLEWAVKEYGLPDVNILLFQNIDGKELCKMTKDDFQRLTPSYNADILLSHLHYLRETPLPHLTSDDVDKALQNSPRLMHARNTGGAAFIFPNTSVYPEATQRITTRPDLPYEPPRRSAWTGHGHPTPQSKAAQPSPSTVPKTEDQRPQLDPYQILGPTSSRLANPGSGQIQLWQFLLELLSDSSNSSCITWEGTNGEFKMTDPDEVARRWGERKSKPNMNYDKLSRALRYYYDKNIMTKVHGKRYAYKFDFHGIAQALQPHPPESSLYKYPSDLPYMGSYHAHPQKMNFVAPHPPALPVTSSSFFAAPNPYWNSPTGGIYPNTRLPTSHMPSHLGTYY
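His-tagged ERG Ets domain (1 uM in the protein solution; 300mM KCl, 50mM Tris-HCl, 1mM EDTA, 1mM DTT, pH 7.5) received compound, then a probe mix of 5 nM fluorescein-DNA and 100nM Texas-615-DNA. Fluorescence polarization was read for both dyes.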
BRCA1 expr act = BRCA1 expression activation. MCF7-BRCA1-FFLuc reporter, luminescence, 48 h; response scale: scaled: vehicle 0%, 10 µM genistein 100%. AID 624202. Potency, µM (titrated, usually from 46.1 µM), hits mostly activators. 1.1% of 380,000 active; also: nearly all actives have a fitted effect of over 80% in size
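MCF7-BRCA1-FFLuc cells, 2000/well in phenol-red-free MEM, attached 2 h then treated 48 h at 37 C. Luciferase luminescence read 15 min after reagent; normalized to genistein maximum activation (10microM) and DMSO, concentration-response fitted.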
Mito fusion act = blocks mitochondrial division or promotes mitochondrial fusion | 0.23% of 320,000 active | S. cerevisiae fusion-defective mutant growth rescue, CellTiterGlo 48 h | Potency, µM (top dose mostly 46.1 µM), usual class: activators; also: nearly all actives have a fitted effect of over 45% in size
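Read-out: ATP-based luminescence (CellTiterGlo, 10 min ambient) reporting growth of fusion-defective ts yeast after 48 hours at 37C on glycerol/ethanol YPEG medium in the presence of compound.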
B2AR arrestin = beta2AR (human) beta-arrestin recruitment activity; beta-arrestin recruitment to beta2AR, cell-based reporter; P07550; 0.02% of 330,000 active; Potency, µM (highest dose often 46.1 µM), actives largely listed as activators; also: nearly all actives have a fitted effect of over 65% in size
Large screens that a line does not name were inactive. Unless noted, calls follow the shape of the dose curve; as a rule, active = well fitted curve in the direction sought with a large enough effect; inconclusive = small, poorly fitted or top-dose-only effect, or another doubt; inactive = no such curve, though single readings can be large; an effect the other way counts as inactive or inconclusive.

CCn1cc2nc(SCc3cc(C)ccc3C)n(CCc3ccccc3)c(=O)c2n1	none (no result: Mito fusion act, B2AR arrestin)
O=C(Nc1nc2ccccc2[nH]1)c1cc(F)cc(F)c1	BRCA1 expr act inconclusive
COc1cc2ccccc2cc1C(=O)Nc1cccc(-c2nc3cc(C)c(C)cc3o2)c1	none (no result: BRCA1 expr act, Mito fusion act, B2AR arrestin)
Cc1ccc(-n2ncc(C(=O)NC3CCCCC3)c2C2CCN(C(=O)OC(C)(C)C)CC2)cc1	none (no result: BRCA1 expr act, Mito fusion act, B2AR arrestin)
COCCNc1oc(-c2ccc(Cl)cc2)nc1C#N	BRCA1 expr act 5.6µM
Cc1cccc(NC(=O)Cn2cc(S(=O)(=O)N3CCCC3)c(S(=O)(=O)N3CCCC3)c2)c1C	none (no result: BRCA1 expr act, Mito fusion act, B2AR arrestin)
CCOc1ccc2nc(NC(=O)CCC(=O)c3cccs3)sc2c1	BRCA1 expr act 1.78µM
N#Cc1nc(-c2ccc(Cl)cc2)oc1NCCc1ccccn1	BRCA1 expr act 3.5µM
COc1ccc(C(C)=O)cc1CSc1nnc(Nc2ccc(C)cc2C)s1	Mito fusion act 15.8µM
Cc1ccc(-c2nc(C#N)c(NCCc3ccccn3)o2)cc1	BRCA1 expr act 3.5µM
COc1ccc(C2CC(c3ccccc3OC(C)=O)=NN2C(=O)/C=C/c2ccccc2)cc1 (stereo not drawn)	Mito fusion act inconclusive
Cc1ccc(CC(=O)Nc2nc3ccccc3s2)cc1	BRCA1 expr act inconclusive
O=C(Nc1nc(-c2ccco2)c(-c2ccco2)s1)c1c(F)cccc1Cl	Mito fusion act 12.6µM
Cc1cc(C)c2[nH]c(=O)c(CN(Cc3nnnn3C3CCCC3)C3CCCCC3)cc2c1	none (no result: ERG Ets-DNA blk)
Cc1c(C(=O)N2CCCC2)oc2c1-c1nn(CC(=O)NCc3ccccc3Br)cc1CC2	none (no result: BRCA1 expr act, Mito fusion act, B2AR arrestin)
Cn1c(CN2CCCC2)nc2cc(NC(=O)c3ccco3)ccc21	BRCA1 expr act 5.62µM (no result: ERG Ets-DNA blk)
Cc1ccc(NC(=O)CSc2nc(-c3ccco3)nc3cc(=O)[nH]n23)cc1	none (no result: BRCA1 expr act, Mito fusion act, B2AR arrestin)
CSc1nc(-c2ccc(Cl)cc2)nn1S(=O)(=O)c1ccc(Cl)cc1	BRCA1 expr act 10µM
Cc1ccc2c(C(=O)CNc3nccs3)c[nH]c2c1	none (no result: ERG Ets-DNA blk, Mito fusion act, B2AR arrestin)
CC(=O)NCCc1nc2cc(NC(=O)c3ccc([N+](=O)[O-])cc3)ccc2n1C	BRCA1 expr act 6.31µM
Cn1c(CN2CCCC2)nc2cc(NC(=O)Nc3ccccc3)ccc21	BRCA1 expr act 11.2µM (no result: ERG Ets-DNA blk)
CCN(CC)CCCn1c(C)cc2c(c1=O)C(c1ccccc1)C(C#N)=C(N)O2 (stereo not drawn)	Mito fusion act 11.2µM
CCn1c(CSc2nnc(-c3ccncc3)n2C)nc2cc(C(=O)O)ccc21	ERG Ets-DNA blk 25µM
O=S(=O)(Cc1noc(-c2ccc(Cl)cc2)n1)Cc1ccco1	BRCA1 expr act 7.9µM
CCN(CC)C(=O)c1oc2ccc(S(=O)(=O)N3CCCCCC3)cc2c1C	none
Cc1cc(C)cc(C(=O)Nc2nc3ccccc3[nH]2)c1	BRCA1 expr act 7.94µM
Cc1cc2cc(CNC(=O)c3ccc(S(=O)(=O)N(C)C)cc3)ccc2n1C	ERG Ets-DNA blk inconclusive
CSc1ccc(CNc2ccccn2)cc1	BRCA1 expr act 10µM
O=C(NC1CCCCC1)c1ccc2ccccc2c1	BRCA1 expr act 3.16µM (no result: ERG Ets-DNA blk, Mito fusion act, B2AR arrestin)
Cc1ccccc1CSc1ccc(-c2ccc3c(c2)OCO3)nn1	BRCA1 expr act 8.9µM
COC(=O)c1c(N)n(-c2cc(Cl)cc(Cl)c2)c2nc3ccccc3nc12	none (no result: Mito fusion act, B2AR arrestin)
Cc1ccccc1-c1noc(C23CC4CC(CC(C4)C2)C3)n1	none
c1cncc(CSc2ccc(-c3ccc4c(c3)OCO4)nn2)c1	BRCA1 expr act 5.6µM
COc1cccc(C2CC(c3ccc(Br)cc3)=NN2C(=O)c2ccncc2)c1OC (stereo not drawn)	none
CCC(C)NC(=O)c1ccc2nc(CCc3ccccc3)oc2c1 (stereo not drawn)	none (no result: BRCA1 expr act, Mito fusion act, B2AR arrestin)
c1ccc2nccnc2c1	none (no result: ERG Ets-DNA blk, Mito fusion act, B2AR arrestin)
COC(=O)c1ccc(Cl)cc1NC(=O)N1CCC(CN2CCC(C)CC2)CC1	none (no result: BRCA1 expr act, Mito fusion act, B2AR arrestin)
CC(C)Cc1cc(C(=O)N2CCCC(C(=O)c3cc(F)ccc3F)C2)no1 (stereo not drawn)	Mito fusion act 11.2µM
CCN(CC)CCCn1c(C)cc2c(c1=O)C(c1ccc(OC)c(OC)c1OC)C(C#N)=C(N)O2 (stereo not drawn)	none
CC(=O)Nc1ccc2c(c1)nc(CCNC(=O)c1ccco1)n2C	none
Cc1ccc(/C(N)=N/OC(=O)c2ccco2)cc1	none
COc1ccc(C(=O)O/N=C(\N)c2ccccc2)cc1	BRCA1 expr act inconclusive
CCN(C(=O)c1cn(CC)c(=O)c2cc(OC)c(OC)cc12)c1ccccc1F	none (no result: Mito fusion act, B2AR arrestin)
COc1ccc(NC(=S)NC(=O)c2ccccc2)cn1	BRCA1 expr act 11.2µM
CC1CCCCN1C(=O)CSc1nnc(-c2ccco2)o1 (stereo not drawn)	BRCA1 expr act 3.16µM
Cc1ccc(C(=O)NCCn2c(C)cc3ccccc32)cc1C	none (no result: Mito fusion act, B2AR arrestin)
CN(C)c1ccc(C(CNC(=O)c2ccc(C(C)(C)C)cc2)N2CCCC2)cc1 (stereo not drawn)	none (no result: BRCA1 expr act, Mito fusion act, B2AR arrestin)
CCOC(=O)c1ccc(NC(=O)CSc2ccc3ccccc3n2)cc1	none (no result: BRCA1 expr act, B2AR arrestin)
